In PubChem BioAssay one finds composite z-score and z-score data, which are given here for five compounds.

Activity calls are given as the source filed them.

Experiment [1] is described as follows: binders of probe aFSTL3 on microarray, primary screen, stem cell growth factor project, biochemical, small-molecule microarray, fluorescence 635/667 (AID 1064).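 Also: measures binding of the biotinylated anti-FSTL3 antibody to printed compounds.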 The settings on record: higher = more signal.
The nature of experiment [2]: binders from COS7 lysate, DM2A8 probe, primary screen, torsin A project, cell lysate, small-molecule microarray, fluorescence 635/667 (AID 1065). The settings on record: higher = more signal, COS7 lysate expressing mutant human TOR1A.
A short description of experiment [3]: binders of probe aFGF2 on microarray, primary screen, stem cell growth factor project, biochemical, small-molecule microarray, fluorescence 635/667 (AID 1067).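 Also: measures binding of biotinylated aFGF2 protein to printed compounds on slides; z-score merges feature fluorescence and signal-to-noise across triplicate slides.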 The note with it: higher = more signal.
Experiment [4] is described as follows: binders of probe aFGF10 on microarray, primary screen, stem cell growth factor project, biochemical, small-molecule microarray, fluorescence 635/667 (AID 1071).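 Also: score merges 667 nm spot intensity and signal to noise from triplicate slides.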 The note with it: higher = more signal.
Experiment [5] addresses Neurogenic locus notch homolog protein 2 (Homo sapiens) (UniProt Q04721). In words: Notch2 binders on small-molecule microarrays, primary screen, biochemical, small-molecule microarray, 635 nm fluorescence, stem cell growth factors (AID 1073). The settings on record: Notch2 binding, higher = more signal.
The target of experiment [6] is Pro-neuregulin-1, membrane-bound isoform (Homo sapiens) (UniProt Q02297). In words: NRG1 binders on small-molecule microarrays, primary screen, psychiatric disease protein project, biochemical, small-molecule microarray, fluorescence 635/667 (AID 1075).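 Also: score combines 667 nm spot fluorescence with signal to noise.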 The settings on record: NRG1 binding, 635 nm fluorescence, higher = more signal.
Chain of Pro-neuregulin-1, membrane-bound isoform (Homo sapiens) (Q02297 whole entry, looked up, the tested form may be a part, canonical isoform): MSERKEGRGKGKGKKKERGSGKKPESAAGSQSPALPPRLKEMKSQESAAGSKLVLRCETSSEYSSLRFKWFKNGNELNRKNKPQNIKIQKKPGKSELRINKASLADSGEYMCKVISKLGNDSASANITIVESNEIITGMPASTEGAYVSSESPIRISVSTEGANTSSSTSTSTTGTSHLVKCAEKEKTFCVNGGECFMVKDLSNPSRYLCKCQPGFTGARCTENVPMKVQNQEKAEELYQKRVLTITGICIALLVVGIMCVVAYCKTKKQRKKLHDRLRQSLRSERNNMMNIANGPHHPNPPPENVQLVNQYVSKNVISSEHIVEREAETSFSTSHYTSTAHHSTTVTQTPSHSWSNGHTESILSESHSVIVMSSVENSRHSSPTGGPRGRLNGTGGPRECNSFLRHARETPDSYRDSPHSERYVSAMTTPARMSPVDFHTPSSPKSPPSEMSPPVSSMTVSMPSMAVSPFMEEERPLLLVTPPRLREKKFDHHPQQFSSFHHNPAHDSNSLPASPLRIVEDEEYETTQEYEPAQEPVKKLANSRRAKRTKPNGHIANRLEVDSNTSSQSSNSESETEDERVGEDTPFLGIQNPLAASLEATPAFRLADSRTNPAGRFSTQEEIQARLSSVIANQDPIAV
In experiment [7] the test system is Neuregulin-1 EGF-like domain. In words: binders of neuregulin-1 EGF-like domain, primary screen, biochemical, small-molecule microarray, 635 nm fluorescence (AID 1081).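 Also: binding of the protein to compounds printed on small-molecule microarray slides.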 The note with it: small-molecule microarray binding, higher = more signal.
The nature of experiment [8]: FRG1 promoter luciferase signal modulators, primary screen, FRG1 inhibition for FSHD, cell-based, C2C12 myotubes, firefly/Renilla luciferase, luminescence (AID 1084). The settings on record: higher = more signal, called active from +8 up or from −8 down.
Experiment [9] can be described thus: binders of probe aFST on microarray, primary screen, stem cell growth factor project, biochemical, small-molecule microarray, fluorescence 635/667 (AID 1086).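 Also: score merges 667 nm fluorescence with signal-to-noise of each printed compound spot.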 The settings on record: higher = more signal.
Experiment [10] is described as follows: binders of probe aHhip on microarray, primary screen, stem cell growth factor project, biochemical, small-molecule microarray, fluorescence 635/667 (AID 1087).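 Also: score merges spot fluorescence at 667nm with spot signal to noise ratio.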 The note with it: higher = more signal.
Experiment [11] concerns PRMT1 (protein arginine N-methyltransferase 1). In words: PRMT1 binders on small-molecule microarrays, primary screen, biochemical, small-molecule microarray, 635 nm fluorescence (AID 1088).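 Also: binding of Prmt1 protein to compounds spotted on small-molecule microarray slides.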 The settings on record: small-molecule microarray binding, higher = more signal.
Experiment [12] can be described thus: yeast growth modulation, basal conditions, primary screen, YJM789 clinical isolate, OD600, 24 h (AID 1089).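 Also: growth of clinical yeast isolate S. cerevisiae YJM 789 seeded 1000 cells per well; test concentration not given here.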 The settings on record: S. cerevisiae YJM789 growth, higher = more signal, called active from +8 up or from −8 down.
Experiment [13] is described as follows: fission yeast growth modulation, primary screen, strain 972, OD600, 24 h, no modulator (AID 1090).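 Also: basal condition with compound alone and no growth modifier present; test concentration not given here.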 The note with it: S. pombe 972 growth, higher = more signal, called active from +8 up or from −8 down.
Experiment [14] in a line: S. cerevisiae growth modulation with rapamycin, primary screen, strain BY4716, OD600, 96 h (AID 1091). Also: test concentration not given here. The settings on record: higher = more signal, called active from +8 up or from −8 down.
Experiment [15] has as its target Torsin-1A-interacting protein 2 (Homo sapiens) (UniProt Q8NFQ8). In words: LULL1 binders on small-molecule microarray, primary screen, cell lysate, human LULL1 lysate, 635/667 nm fluorescence (AID 1092).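 Also: probe is lysate of COS7 cells overexpressing human LULL1; score merges per-feature 667 nm fluorescence with signal-to-noise.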 The note with it: hLULL1 lysate binding, 635 nm fluorescence, higher = more signal.
Experiment [16] is described as follows: E. coli growth modulation, two-sided OD650, primary screen, E. coli filamentation project, strain DRC41, 24 h (AID 1093).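 Also: MC1000 strain lacking acrAB efflux and sulA so SOS filamentation is blocked; test concentration not given here.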 The settings on record: OD650, 24 h, higher = more signal, called active from +8 up or from −8 down.
Experiment [17] in a line: small-molecule microarray binders of probe aLefty2, primary screen, biochemical, biotinylated probe, 635/667 nm fluorescence (AID 1094).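 Also: score merges spot fluorescence near 667 nm with spot signal-to-noise ratio.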 The note with it: higher = more signal.
Experiment [18] has as its system Noggin (protein binding on small-molecule microarray). In words: Noggin binders on small-molecule microarray, primary screen, biochemical, 635/667 nm fluorescence (AID 1095).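 Also: score merges 667 nm feature fluorescence with signal to noise over triplicate slides.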 The settings on record: 635 nm fluorescence, higher = more signal.
Experiment [19] addresses Neurogenic locus notch homolog protein 3 (Homo sapiens) (UniProt Q9UM47). In words: NOTCH3 binders on small-molecule microarray, primary screen, biochemical, 635/667 nm fluorescence (AID 1096). The note with it: NOTCH3 binding, 635 nm fluorescence, higher = more signal.
Experiment [20] in a line: small-molecule microarray binders of probe aEGFR, primary screen, biochemical, biotinylated probe, 635/667 nm fluorescence (AID 1097).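 Also: probe is a biotinylated anti-EGFR antibody binding compounds printed on slides; score combines fluorescence near 667 nm and signal to noise of each spot.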 The settings on record: higher = more signal.

Chain of Neurogenic locus notch homolog protein 3 (Homo sapiens) (Q9UM47 whole entry, looked up): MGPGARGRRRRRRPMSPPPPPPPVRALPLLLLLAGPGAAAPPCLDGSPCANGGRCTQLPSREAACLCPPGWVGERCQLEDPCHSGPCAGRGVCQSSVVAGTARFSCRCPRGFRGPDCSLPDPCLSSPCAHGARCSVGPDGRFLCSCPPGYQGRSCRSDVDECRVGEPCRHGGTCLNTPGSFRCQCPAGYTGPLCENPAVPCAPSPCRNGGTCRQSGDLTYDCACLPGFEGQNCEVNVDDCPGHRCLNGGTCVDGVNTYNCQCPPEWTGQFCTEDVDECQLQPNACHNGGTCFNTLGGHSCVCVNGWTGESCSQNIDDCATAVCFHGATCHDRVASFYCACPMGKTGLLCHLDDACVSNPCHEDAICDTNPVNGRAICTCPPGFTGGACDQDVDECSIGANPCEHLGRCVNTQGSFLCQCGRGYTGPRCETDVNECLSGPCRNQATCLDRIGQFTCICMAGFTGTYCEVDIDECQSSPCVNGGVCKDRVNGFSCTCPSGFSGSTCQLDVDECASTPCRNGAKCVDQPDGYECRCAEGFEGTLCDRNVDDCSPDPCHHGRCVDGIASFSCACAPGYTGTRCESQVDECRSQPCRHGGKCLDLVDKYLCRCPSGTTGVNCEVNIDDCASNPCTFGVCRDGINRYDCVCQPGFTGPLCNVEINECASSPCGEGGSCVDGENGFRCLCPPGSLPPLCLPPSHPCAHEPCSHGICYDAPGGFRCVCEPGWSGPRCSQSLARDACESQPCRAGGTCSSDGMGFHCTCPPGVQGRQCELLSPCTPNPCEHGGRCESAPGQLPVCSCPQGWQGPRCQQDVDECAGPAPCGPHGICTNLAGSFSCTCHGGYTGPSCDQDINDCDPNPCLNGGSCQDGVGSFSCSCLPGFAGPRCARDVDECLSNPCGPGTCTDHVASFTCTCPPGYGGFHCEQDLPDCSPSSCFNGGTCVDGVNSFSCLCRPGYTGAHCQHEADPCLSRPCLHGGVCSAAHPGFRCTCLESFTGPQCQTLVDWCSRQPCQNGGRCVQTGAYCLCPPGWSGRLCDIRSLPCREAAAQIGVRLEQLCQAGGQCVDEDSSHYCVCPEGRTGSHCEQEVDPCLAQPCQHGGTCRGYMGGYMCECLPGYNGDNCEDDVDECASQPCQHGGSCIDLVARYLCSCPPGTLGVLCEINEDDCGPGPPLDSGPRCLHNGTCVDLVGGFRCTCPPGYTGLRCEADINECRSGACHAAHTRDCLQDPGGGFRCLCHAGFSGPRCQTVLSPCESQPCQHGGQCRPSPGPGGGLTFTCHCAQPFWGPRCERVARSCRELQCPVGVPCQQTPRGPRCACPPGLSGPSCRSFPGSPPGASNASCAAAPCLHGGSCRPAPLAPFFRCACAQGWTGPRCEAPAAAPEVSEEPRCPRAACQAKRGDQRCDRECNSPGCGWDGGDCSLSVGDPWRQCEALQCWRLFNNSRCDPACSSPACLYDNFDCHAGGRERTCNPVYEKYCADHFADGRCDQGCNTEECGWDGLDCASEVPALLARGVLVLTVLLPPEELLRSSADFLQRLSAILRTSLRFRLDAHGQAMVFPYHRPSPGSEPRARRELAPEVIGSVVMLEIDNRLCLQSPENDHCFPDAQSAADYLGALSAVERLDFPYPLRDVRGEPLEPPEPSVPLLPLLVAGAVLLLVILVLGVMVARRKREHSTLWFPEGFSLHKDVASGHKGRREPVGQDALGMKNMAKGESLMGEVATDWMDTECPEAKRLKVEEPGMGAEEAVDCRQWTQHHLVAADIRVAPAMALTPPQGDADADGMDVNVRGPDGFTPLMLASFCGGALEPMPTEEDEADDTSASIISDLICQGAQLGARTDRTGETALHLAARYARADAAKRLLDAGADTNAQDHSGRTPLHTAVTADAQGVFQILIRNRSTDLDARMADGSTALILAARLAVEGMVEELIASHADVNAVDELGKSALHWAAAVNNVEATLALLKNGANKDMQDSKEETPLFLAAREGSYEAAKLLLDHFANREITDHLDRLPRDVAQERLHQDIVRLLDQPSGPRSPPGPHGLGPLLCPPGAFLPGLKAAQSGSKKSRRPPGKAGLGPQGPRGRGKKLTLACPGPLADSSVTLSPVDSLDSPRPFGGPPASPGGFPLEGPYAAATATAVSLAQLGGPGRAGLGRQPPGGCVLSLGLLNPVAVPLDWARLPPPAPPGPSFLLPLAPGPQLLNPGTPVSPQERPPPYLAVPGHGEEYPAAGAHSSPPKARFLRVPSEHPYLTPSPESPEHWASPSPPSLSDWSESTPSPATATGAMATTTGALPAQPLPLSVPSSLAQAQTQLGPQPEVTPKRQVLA
Chain of Torsin-1A-interacting protein 2 (Homo sapiens) (Q8NFQ8 whole entry, looked up): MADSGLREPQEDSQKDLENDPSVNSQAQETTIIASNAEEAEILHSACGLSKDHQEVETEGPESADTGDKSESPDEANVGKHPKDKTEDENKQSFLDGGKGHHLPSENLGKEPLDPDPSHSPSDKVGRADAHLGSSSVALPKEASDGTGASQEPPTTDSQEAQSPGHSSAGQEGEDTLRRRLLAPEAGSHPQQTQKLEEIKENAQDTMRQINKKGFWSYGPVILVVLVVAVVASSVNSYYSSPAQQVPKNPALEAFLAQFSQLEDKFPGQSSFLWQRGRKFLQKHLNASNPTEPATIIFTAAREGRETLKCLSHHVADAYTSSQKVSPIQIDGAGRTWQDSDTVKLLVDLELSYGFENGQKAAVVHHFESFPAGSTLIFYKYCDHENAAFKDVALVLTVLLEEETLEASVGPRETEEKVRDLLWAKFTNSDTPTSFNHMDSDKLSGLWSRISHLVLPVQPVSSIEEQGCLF

In the case of `CN(C)CCCCCCNC(=O)[C@@H]1C[C@@H]2C(=O)NCC(=O)N2[C@@H]1c1ccc(O)cc1`, the composite z-score in [1] is -0.316; in [2], 1.51; in [3] it was 0.0231; in [4], 1.26; in experiment [5], 0.194; in experiment [6] it was 0.504. Further, the composite z-score is 1.34 in [7]; 0.92 in [9]; 0.107 in experiment [10]; 1.53 in [11]; 2.72 in [15]; -0.16 in experiment [17]. The composite z-score in experiment [18] is 1.47; in experiment [19], 1.04; in experiment [20] it was -0.0304. Further, the z-score in experiment [8] is 2.08 (inactive); in experiment [12], -1.2 (inactive); in experiment [13] it was -0.639 (inactive); in experiment [14] it was -0.296 (inactive); in experiment [16], -0.427 (inactive).
With `COCC(=C=CC[C@@H](O)c1ccccc1OCCO)C[C@@H](O)COCc1ccccc1`, the composite z-score in [1] was 0.181; in [2] it was 1.12; in experiment [3] it was -0.0267; in experiment [4], 1.06; in experiment [5], -0.258; in [6], 1.68. The composite z-score in [7] is 1.01; in [9] it was 0.463; in experiment [10], 0.891; in experiment [11] it was 1.23; in [15], 2.62; in [17], 0.437. Moreover, the composite z-score in [18] was 1.01; in experiment [19] it was -0.0082; in [20] it was 0.0017. Further, the z-score is -1.11 (inactive) in [8]; -0.893 (inactive) in [12]; -1.68 (inactive) in experiment [13]; -1.26 (inactive) in experiment [14]; 1.73 (inactive) in [16].
`COCCCNC(=O)[C@@]1(Cc2ccccc2N=[N+]=[N-])N=C(c2ccc(OCCCO)cc2)O[C@H]1c1ccccc1CN=[N+]=[N-]`: the composite z-score in experiment [1] is 0.377; in experiment [2], 0.556; in experiment [3], 0.185; in experiment [4], 1.07; in [5] it was 1.47; in experiment [6], 1.78. Besides, the composite z-score in experiment [7] is 1.26; in [9] it was 0.893; in experiment [10], -0.192; in [11], 1.56; in experiment [15], 3.49; in [17], 0.235. Moreover, the results for the composite z-score in experiment [18], in experiment [19] and in [20] were -0.0194, 1.07 and 0.43, respectively. Also, the z-score in experiment [8] was -0.344 (inactive); in [12] it was -0.873 (inactive); in experiment [13], 0.553 (inactive); in experiment [14], 6.93 (inactive); in experiment [16] it was 1.04 (inactive).
Take `CO[C@H]1O[C@H](CO)[C@@H](OC(=O)Nc2ccc(C(F)(F)F)cc2)[C@H](OC(=O)Nc2ccccc2)[C@H]1OC(=O)Nc1ccccc1`: the composite z-score in [1] came to 0.113; in experiment [2] it was 0.745; in [3], 0.233; in [4], 1.15; in experiment [5], 1.58; in [6] it was 1.72. Further, the composite z-score is 1.3 in experiment [7]; 1.07 in [9]; -0.105 in [10]; 1.53 in [11]; 3.14 in [15]; 0.158 in experiment [17]. The composite z-score came out at 0.896 in experiment [18], 1.04 in experiment [19] and 0.172 in [20]. In addition, the z-score in [8] was 2.74 (inactive); in [12], 0.719 (inactive); in [13], -0.304 (inactive); in experiment [14], 5.51 (inactive); in experiment [16] it was -0.994 (inactive).
Take `CC1CC/C=C\[C@H]2OC34C=CCN(Cc5ccccc5)C(=O)[C@H]3N(CCO)C(=O)[C@@H]4C2C(=O)O1` (stereo not given in full): the composite z-score is 0.767 in experiment [1]; 2.2 in experiment [2]; -0.0662 in [3]; 1.1 in experiment [4]; -0.821 in experiment [5]; 1.86 in experiment [6]. The composite z-score was 1.51 in [7]; -0.253 in experiment [9]; -0.0994 in [10]; 0.205 in experiment [11]; 1.27 in experiment [15]; -0.0042 in experiment [17]. The composite z-score in experiment [18] was -0.585; in [19], -0.127; in [20], -0.113. In addition, the z-score in [8] is 0.781 (inactive); in experiment [12], -0.404 (inactive); in [13], -0.791 (inactive); in experiment [14] it was 0.285 (inactive); in experiment [16], 1.36 (inactive).
